From PubChem BioAssay (NCI)
Compounds without any hit were thinned out: in the full panel of roughly 83,000, 20% have a hit.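 Plates (96-well) were seeded with cells, treated with compound at one concentration, and incubated for 48 hours before percent growth was determined.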 Values without a mark were called inactive. Active and inactive are the calls of the source.

Tested on: T-47D breast
Experiment: NCI-60 one-dose screen, 48 h (100 = growth as untreated, 0 = no growth, -100 = all killed)
Conditions: 10 µM unless noted
Protocol: Growth inhibition of the T-47D human tumor cell line is measured as a screen for anti-cancer activity. Cells are grown in 96 well plates and exposed to the test compound for 48 hours. Compounds are tested at a single concentration, which is 10^-5 M for most compounds. The reported endpoint is percent growth (GI% or GIPRCNT), where numbers from 0 - 100% represent growth inhibition, and numbers from -100% - 0 represent cell death. For example, a value of 40 represents 60% growth inhibition. A value of 0 means no net growth occurred over the course of the experiment. A value of -40 indicates 40% of cells at the beginning of the experiment died by the end of the experiment. A value of -100 means all cells are dead at the end of the experiment.
NCI-60 Human Tumor Cell Lines Screen was performed using the standard one-dose NCI protocol, which is described in more detail at https://dtp.cancer.gov/discovery_development/nci-60/default.htm.
Compounds with GIPRCNT values below 10 were considered active. Activity score was based on GIPRCNT using the following formula: […]
Score is 0 for GIPRCNT values of 100 or above, 50 for GIPRCNT values of 0, and 100 for GIPRCNT values of -100.

SMILES	growth
CC(=O)OCCc1ccccc1	66.7%
CCCCN1CCN(c2ccc3nc(-c4ccc5nc(-c6cc(OC)c(OC)c(OC)c6)[nH]c5c4)[nH]c3c2)CC1	66%
CCOC(=O)c1ccc(NC(=O)CCCN(CC)CC)cc1	92.6%
CC1=CC(=O)C(C(C)C)=CC1=Nc1cc(Br)c(O)c(Br)c1	75.5%
CC(C)c1ccc(C(=O)OC(=O)c2ccc(C(C)C)cc2)cc1	95.3%
CCOc1ccc2nc(-c3cccc(OCC(=O)NC(C)C)c3)nc(Nc3ccc(-c4cn[nH]c4)cc3)c2c1	-25.2% (active)
CSc1ccc(Cl)c(C(=O)Nc2sccc2C(N)=O)c1	44.1%
COc1cc(C2CC(=O)Nc3n[nH]c(-c4ccccc4)c32)cc(OC)c1OC (stereo not given)	67.3%
O=S(=O)(NCCNc1cc(-c2c(-c3cccc(O)c3)nc3sccn23)ccn1)c1ccc(Br)cc1	23.8%
O=C1NCC(=O)N(Cc2ccco2)[C@H]1Cc1ccccc1	88%
COc1ccc(CN2C(=O)/C(=C\c3cc(OC)c(OC)c(OC)c3)c3ccccc32)cc1	-2.48% (active)
Cc1cccc(-c2cc(O)c(C(=O)N3CCOCC3)s2)c1	18.9%
Cc1c(C(N)=O)sc2nc(C)n(/N=c3\scc(-c4ccccc4)n3Cc3ccccc3)c(=O)c12	34.7%
COc1ccc(-c2nnc(SCC(=O)NC3=NN=C(c4ccccc4)CS3)o2)cc1	78.4%
N#Cc1c(Oc2ccc([N+](=O)[O-])cc2)nc2sc3cc(Cl)ccc3n2c1=N	60.2%
O[C@H]1CO[C@H]2[C@@H]1OC[C@@H]2Oc1ccc(Nc2ccnc(Nc3ccc(O[C@H]4CO[C@H]5[C@@H]4OC[C@@H]5O)c(Cl)c3)n2)cc1Cl	2.36% (active)
CCn1c(Sc2nnc(Nc3ccccc3)s2)nc2c1c(=O)n(C)c(=O)n2C	87.2%
C=CCO[C@H]1CO[C@H]2[C@@H]1OC[C@@H]2Oc1ccc(Nc2ccnc(Nc3ccc(O[C@H]4CO[C@H]5[C@@H]4OC[C@@H]5OCC=C)c(Cl)c3)n2)cc1Cl	-39.7% (active)
COc1cc(-c2cc(-c3ccc(Nc4nc(Nc5ccccc5)nc(Nc5ccc(Cl)cc5)n4)cc3)nc(N)n2)cc(OC)c1OC	38.4%
CNC(=O)c1cc(Oc2ccc3nc(NC(=O)Nc4cc(C(F)(F)F)cc(C(F)(F)F)c4)sc3c2)ccn1	-39.6% (active)

SMILES	growth
O=c1oc2ccc(Cl)cc2cc1-c1cs/c(=N/N=C\c2ccc(Cl)cc2)n1/N=C/c1ccc(Cl)cc1	87.5%
O=C(Oc1ccc([N+](=O)[O-])cc1)c1ccc(CBr)cc1	125%
Nc1ccn(C2OC(F)(CO)C(O)C2F)c(=O)n1 (stereo not given)	55.3%
CCCCNCC(=O)Nc1ccc(C(=O)OCC)cc1	96.8%
O=C1CSC(c2ccccc2Cl)N1c1nnc(Cn2cnnc2)o1 (stereo not given)	33.3%
N=C(N)c1ccc(-c2ccc(-c3ccc(Cl)c(Cl)c3)o2)cc1	64.3%
C/C(=N\NC(N)=S)c1nc2ccc(Cl)cc2[nH]1	40.5%
NC(=O)CC1(O)C=C(Br)C(=O)C(Br)=C1	31%
COc1ccc2c(c1)/C(=C\c1sc(=S)[nH]c1O)C(C(=O)O)=N2	94.3%
CCCCN1CCN(c2ccc3nc(-c4ccc5nc(-c6ccc(OCC)c(OCC)c6)[nH]c5c4)[nH]c3c2)CC1	39.9%
Cc1ccc(Nc2ccc(Nc3ccc(C)cc3S(=O)(=O)O)c3c2C(=O)c2ccccc2C3=O)c(S(=O)(=O)O)c1	111%
O=C1C2=C(CCN(Cc3ccccc3)C2)N2CCN=C2N1Cc1ccc(F)cc1F	33.4%
C=C(C)C1CCC(=C)C2CCC3(C)OC12/C=C(/COC(C)=O)CCC3O (stereo not given)	112%
NC(=Nc1ccc(N)cc1)C(N)=Nc1ccc(N)cc1	104%
O=C(NC1CCOCC1)c1ccc2c(c1)CN(c1ncc(Cc3cccc(-n4cccn4)c3)s1)CC2	38.9%
Cc1ccc(/C=C(\C#N)n2nnc3cc(Cl)c(Cl)cc32)cc1	15.1%
COc1ccc(C2CC(c3cnccn3)=NN2)cc1OC (stereo not given)	98.7%
COc1ccc2cc(-c3ccc(C(=O)NN)c(C)n3)ccc2c1	79.5%
Cc1c(C)c2c(c(C)c1NC(=O)/C=C\C(=O)O)CCC(C)(CCCC(C)CCCC(C)CCCC(C)C)O2 (stereo not given)	54.5%
COc1cc(/C=C/C(=O)c2cccc(-n3cc(-c4ccc(Cl)cc4)[nH]c3=O)c2)cc(OC)c1OC	41.1%
